# PubChem BioAssay AID1159580 (chemical genetic matrix, 2015)
# “And” between values parts separate entries of the source, which are not always exact repeats. Equal entries are not always repeated. Among all 5,500 compounds or so, about 2,000 (36%) were called active. Roughly 18% stayed inconclusive and do not appear here. Some of the results follow. Unmarked numbers belong to inactive results. Rule as the data show it: active = normalized growth mostly below about 0.91 (no sharp cut-off); inconclusive = no clear call, values can overlap the other calls; inactive = mostly above about 0.92.
# Experiment: chemical genetic growth profiling, strain panel (AID 1159580);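 also: tested at 20 µM; growth read once vehicle control cultures reached saturation at 30 °C; 1 = growth at the plate median or of vehicle wells; lower values mean less growth of the strain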
# Conditions: growth OD
smiles,measurement,setting,value
Nc1c2c(nc3ccccc13)CCCC2,normalized growth,"S. cerevisiae deletion strains, locus YKL068W, stronger effect = lower value",1.01
same,normalized growth,"S. cerevisiae deletion strains, locus YKL085W, strain MDH1 (second series), stronger effect = lower value",1.01
same,normalized growth,"S. cerevisiae deletion strains, locus YKL085W, strain MDH1, stronger effect = lower value",1.01
same,normalized growth,"S. cerevisiae deletion strains, locus YKL160W, strain elf1, stronger effect = lower value",1.01
same,normalized growth,"S. cerevisiae deletion strains, locus YKL190W, strain CNB1, stronger effect = lower value",1.02
same,normalized growth,"S. cerevisiae deletion strains, locus YKR001C, strain vps1, stronger effect = lower value",0.998
same,normalized growth,"S. cerevisiae deletion strains, locus YKR026C, strain gcn3, stronger effect = lower value",0.986
same,normalized growth,"S. cerevisiae deletion strains, locus YKR091W, strain srl3, stronger effect = lower value",0.994
same,normalized growth,"S. cerevisiae deletion strains, locus YLL001W, strain dnm1, stronger effect = lower value",0.989
same,normalized growth,"S. cerevisiae deletion strains, locus YLL026W, stronger effect = lower value",0.99
same,normalized growth,"S. cerevisiae deletion strains, locus YLL041C, strain sdh2, stronger effect = lower value",0.982
same,normalized growth,"S. cerevisiae deletion strains, locus YLR027C, strain aat2, stronger effect = lower value",0.984
same,normalized growth,"S. cerevisiae deletion strains, locus YLR039C, strain RIC1, stronger effect = lower value",1.09
same,normalized growth,"S. cerevisiae deletion strains, locus YLR058C, strain SHM2, stronger effect = lower value",1.02
same,normalized growth,"S. cerevisiae deletion strains, locus YLR102C, strain apc9, stronger effect = lower value",1.01
same,normalized growth,"S. cerevisiae deletion strains, locus YLR113W, strain HOG1, stronger effect = lower value",1.02
same,normalized growth,"S. cerevisiae deletion strains, locus YLR221C, strain rsa3, stronger effect = lower value",0.963
same,normalized growth,"S. cerevisiae deletion strains, locus YLR258W, strain gsy2, stronger effect = lower value",1
same,normalized growth,"S. cerevisiae deletion strains, locus YLR262C, strain YPT6 (second series), stronger effect = lower value",1.01
same,normalized growth,"S. cerevisiae deletion strains, locus YLR262C, strain YPT6, stronger effect = lower value",1.1
same,normalized growth,"S. cerevisiae deletion strains, locus YLR268W, strain sec22, stronger effect = lower value",1.01
same,normalized growth,"S. cerevisiae deletion strains, locus YLR320W, strain mms22, stronger effect = lower value",0.947
same,normalized growth,"S. cerevisiae deletion strains, locus YLR330W, strain CHS5, stronger effect = lower value",1.01
same,normalized growth,"S. cerevisiae deletion strains, locus YLR342W, strain FKS1 (second series), stronger effect = lower value",1
same,normalized growth,"S. cerevisiae deletion strains, locus YLR342W, strain FKS1, stronger effect = lower value",0.999
same,normalized growth,"S. cerevisiae deletion strains, locus YLR357W, strain rsc2, stronger effect = lower value",0.994
same,normalized growth,"S. cerevisiae deletion strains, locus YLR370C, strain arc18, stronger effect = lower value",1.01
same,normalized growth,"S. cerevisiae deletion strains, locus YLR371W, strain rom2, stronger effect = lower value",1.03
same,normalized growth,"S. cerevisiae deletion strains, locus YLR384C, strain iki3, stronger effect = lower value",0.99
same,normalized growth,"S. cerevisiae deletion strains, locus YLR418C, strain cdc73, stronger effect = lower value",1.03
same,normalized growth,"S. cerevisiae deletion strains, locus YML016C, strain PPZ1, stronger effect = lower value",1.01
same,normalized growth,"S. cerevisiae deletion strains, locus YML032C, strain rad52, stronger effect = lower value",1.01
same,normalized growth,"S. cerevisiae deletion strains, locus YML120C, strain ndi1, stronger effect = lower value",1
same,normalized growth,"S. cerevisiae deletion strains, locus YML124C, strain tub3, stronger effect = lower value",1.02
same,normalized growth,"S. cerevisiae deletion strains, locus YMR058W, strain fet3, stronger effect = lower value",0.979
same,normalized growth,"S. cerevisiae deletion strains, locus YMR078C, strain ctf18, stronger effect = lower value",1.02
same,normalized growth,"S. cerevisiae deletion strains, locus YMR125W, strain sto1, stronger effect = lower value",1.01
same,normalized growth,"S. cerevisiae deletion strains, locus YMR129W, stronger effect = lower value",0.99
same,normalized growth,"S. cerevisiae deletion strains, locus YMR205C, strain PFK2, stronger effect = lower value",1.01
same,normalized growth,"S. cerevisiae deletion strains, locus YMR223W, strain ubp8, stronger effect = lower value",1.01
same,normalized growth,"S. cerevisiae deletion strains, locus YMR231W, strain pep5, stronger effect = lower value",0.976
same,normalized growth,"S. cerevisiae deletion strains, locus YMR263W, strain SAP30, stronger effect = lower value",1.01
same,normalized growth,"S. cerevisiae deletion strains, locus YMR307W, strain GAS1, stronger effect = lower value",0.999
same,normalized growth,"S. cerevisiae deletion strains, locus YNL067W, strain RPL9B, stronger effect = lower value",0.998
same,normalized growth,"S. cerevisiae deletion strains, locus YNL071W, strain lat1, stronger effect = lower value",1
same,normalized growth,"S. cerevisiae deletion strains, locus YNL128W, strain TEP1, stronger effect = lower value",1.01
same,normalized growth,"S. cerevisiae deletion strains, locus YNL153C, strain GIM3, stronger effect = lower value",0.994
same,normalized growth,"S. cerevisiae deletion strains, locus YNL175C, strain NOP13, stronger effect = lower value",0.99
same,normalized growth,"S. cerevisiae deletion strains, locus YNL183C, strain NPR1, stronger effect = lower value",0.954
same,normalized growth,"S. cerevisiae deletion strains, locus YNL197C, strain WHI3, stronger effect = lower value",1.01
same,normalized growth,"S. cerevisiae deletion strains, locus YNL209W, strain ssb2, stronger effect = lower value",1.01
same,normalized growth,"S. cerevisiae deletion strains, locus YNL224C, strain SQS1, stronger effect = lower value",0.995
same,normalized growth,"S. cerevisiae deletion strains, locus YNL233W, strain BNI4, stronger effect = lower value",0.999
same,normalized growth,"S. cerevisiae deletion strains, locus YNL248C, strain rpa49, stronger effect = lower value",0.84 (active)
same,normalized growth,"S. cerevisiae deletion strains, locus YNL250W, strain rad50, stronger effect = lower value",1.03
same,normalized growth,"S. cerevisiae deletion strains, locus YNL271C, strain bni1, stronger effect = lower value",1.02
same,normalized growth,"S. cerevisiae deletion strains, locus YNL298W, strain CLA4, stronger effect = lower value",1.02
same,normalized growth,"S. cerevisiae deletion strains, locus YNL307C, strain MCK1, stronger effect = lower value",1.02
same,normalized growth,"S. cerevisiae deletion strains, locus YNL322C, strain KRE1 (second series), stronger effect = lower value",1.01
same,normalized growth,"S. cerevisiae deletion strains, locus YNL322C, strain KRE1, stronger effect = lower value",1.01
same,normalized growth,"S. cerevisiae deletion strains, locus YNR049C, strain mso1, stronger effect = lower value",0.975
same,normalized growth,"S. cerevisiae deletion strains, locus YNR052C, strain pop2, stronger effect = lower value",1
same,normalized growth,"S. cerevisiae deletion strains, locus YOL006C, strain TOP1, stronger effect = lower value",1.05
same,normalized growth,"S. cerevisiae deletion strains, locus YOL012C, strain htz1",0.82
same,normalized growth,"S. cerevisiae deletion strains, locus YOL147C, strain pex11, stronger effect = lower value",1.01
same,normalized growth,"S. cerevisiae deletion strains, locus YOR001W, strain rrp6, stronger effect = lower value",0.925
same,normalized growth,"S. cerevisiae deletion strains, locus YOR061W, strain CKA2, stronger effect = lower value",1.02
same,normalized growth,"S. cerevisiae deletion strains, locus YOR069W, strain VPS5, stronger effect = lower value",1.01
same,normalized growth,"S. cerevisiae deletion strains, locus YOR070C, strain gyp1, stronger effect = lower value",0.975
same,normalized growth,"S. cerevisiae deletion strains, locus YOR080W, strain dia2, stronger effect = lower value",0.969
same,normalized growth,"S. cerevisiae deletion strains, locus YOR083W, strain WHI5 (second series), stronger effect = lower value",0.962
same,normalized growth,"S. cerevisiae deletion strains, locus YOR083W, strain WHI5, stronger effect = lower value",0.994
same,normalized growth,"S. cerevisiae deletion strains, locus YOR106W, strain vam3, stronger effect = lower value",0.997
same,normalized growth,"S. cerevisiae deletion strains, locus YOR136W, strain idh2, stronger effect = lower value",1.02
same,normalized growth,"S. cerevisiae deletion strains, locus YOR144C, strain elg1, stronger effect = lower value",1.02
same,normalized growth,"S. cerevisiae deletion strains, locus YOR184W, strain ser1, stronger effect = lower value",1.04
same,normalized growth,"S. cerevisiae deletion strains, locus YOR231W, strain MKK1, stronger effect = lower value",0.985
same,normalized growth,"S. cerevisiae deletion strains, locus YOR265W, strain rbl2, stronger effect = lower value",0.99
same,normalized growth,"S. cerevisiae deletion strains, locus YOR270C, strain vph1, stronger effect = lower value",0.888
same,normalized growth,"S. cerevisiae deletion strains, locus YOR290C, strain snf2, stronger effect = lower value",0.971
same,normalized growth,"S. cerevisiae deletion strains, locus YOR316C, strain cot1, stronger effect = lower value",1.02
same,normalized growth,"S. cerevisiae deletion strains, locus YPL051W, strain arl3, stronger effect = lower value",0.951
same,normalized growth,"S. cerevisiae deletion strains, locus YPL055C, strain LGE1, stronger effect = lower value",1.02 and 0.992
same,normalized growth,"S. cerevisiae deletion strains, locus YPL078C, strain atp4, stronger effect = lower value",1.02
same,normalized growth,"S. cerevisiae deletion strains, locus YPL106C, strain sse1, stronger effect = lower value",0.982
same,normalized growth,"S. cerevisiae deletion strains, locus YPL240C, strain hsp82, stronger effect = lower value",0.987
same,normalized growth,"S. cerevisiae deletion strains, locus YPL241C, strain CIN2, stronger effect = lower value",1.01
same,normalized growth,"S. cerevisiae deletion strains, locus YPL256C, strain CLN2, stronger effect = lower value",0.995
same,normalized growth,"S. cerevisiae deletion strains, locus YPR119W, strain clb2, stronger effect = lower value",1.01
same,normalized growth,"S. cerevisiae deletion strains, locus YPR141C, strain kar3, stronger effect = lower value",1.01
same,normalized growth,"S. cerevisiae deletion strains, locus YPR163C, strain tif3, stronger effect = lower value",1.01
same,normalized growth,"S. cerevisiae deletion strains, locus YPR167C, strain met16, stronger effect = lower value",1.02
same,normalized growth,"S. cerevisiae deletion strains, strain wtn01, stronger effect = lower value",1.02
same,normalized growth,"S. cerevisiae strains, strain wild type, stronger effect = lower value",1.02
